# Bioassay records deposited in PubChem BioAssay by several laboratories.
# LANA-H2B inh – blocks KSHV LANA binding to histone H2A/H2B | Q9QR71 | cell-free LANA-H2A/H2B peptide, fluorescence polarization | inhibition, % (test concentration not listed) | actives 0.6% (n = 320,000); in the data active = inhibition mostly above about 10%, no sharp cut-off; inactive = mostly below about 6.7%
# E coli Lon inh – inhibitors of E. coli Lon protease. P0A9M0. purified E. coli Lon protease, fluorescence polarization. inhibition, % at 7.94 µM. actives 0.42% (n = 360,000). AID 602123; in the data active = inhibition above about 13%, passing the limit was not always enough;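 also: 0% = enzyme with probe and DMSO and 100% = no enzyme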
# GLD-1 RNA inh – GLD-1-TGE RNA interaction inhibition (C. elegans). AID 2280. inhibition, % at 5.96 µM. purified GLD-1 + fluorescein TGE RNA, fluorescence polarization. actives 0.44% (n = 320,000). Q17339;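 active = percent inhibition above a per-plate cutoff, the plate mean of test compounds plus 3 SD, cut at about 30% in these data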;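 also: 0% = DMSO wells with GLD-1 and probe and 100% = wells lacking GLD-1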
# Target sequence (Q17339 whole entry, looked up): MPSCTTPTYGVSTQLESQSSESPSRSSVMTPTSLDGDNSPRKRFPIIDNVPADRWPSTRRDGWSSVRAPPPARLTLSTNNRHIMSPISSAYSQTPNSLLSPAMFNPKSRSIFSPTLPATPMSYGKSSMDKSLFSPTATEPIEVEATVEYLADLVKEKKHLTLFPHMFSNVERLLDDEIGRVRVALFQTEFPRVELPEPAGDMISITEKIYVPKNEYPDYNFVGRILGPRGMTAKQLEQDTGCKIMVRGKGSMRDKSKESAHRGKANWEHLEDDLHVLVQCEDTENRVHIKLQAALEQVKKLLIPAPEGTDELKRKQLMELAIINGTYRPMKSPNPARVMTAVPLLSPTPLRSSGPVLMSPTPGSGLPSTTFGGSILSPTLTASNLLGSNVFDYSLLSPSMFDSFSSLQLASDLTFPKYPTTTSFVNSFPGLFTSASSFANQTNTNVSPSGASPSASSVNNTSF
# LANA DNA inh – inhibitors of KSHV LANA C-terminal domain DNA binding. AID 504423. actives 0.078% (n = 340,000). MBP-C-LANA/FAM-LBS DNA binding, fluorescence polarization. inhibition, % at 9 µM;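 active = highest replicate inhibition at or above 60% at 9 µM, even if other replicates fall short; inactive = all replicates below 60% inhibition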;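 also: 0% = neutral control wells and 100% = 4 µM acridine orange control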
# Keap1 Nrf2 FP – Keap1-Nrf2 (human) interaction inhibition; Keap1 Kelch-Nrf2 peptide fluorescence polarization, 1536-well; inhibition, % at 9.4 µM; actives 0.15% (n = 340,000); in the data active = inhibition above about 12%; inconclusive = no clear call, values can overlap the other calls; inactive = below about 7.3%;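 also: human Keap1 Kelch domain with fluorescein labeled Nrf2 9mer peptide probe; 0% = neutral control wells and 100% = peptide positive control; higher means more block of Keap1 binding to Nrf2 peptide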
# EBV gp42 inh – EBV gp42 inhibition. Fluorescence polarization binding assay, mP read-out. AID 1085. inhibition, % (tested at 21.74 µM). actives 0.42% (n = 220,000); in the data active = inhibition above about 50%
# GLD-1 TGE cf – GLD-1 TGE RNA interaction inhibition, confirmation | shares compounds with GLD-1 RNA inh | GLD-1/FL-TGE RNA fluorescence polarization, biochemical | inhibition, % at 5.96 µM | actives 10% (n = 550) | AID 2459;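 active = average inhibition across triplicates above the hit cutoff set in the primary screen, cut at about 32% in these data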;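 also: 0% = GLD-1 with RNA probe and DMSO and 100% = wells lacking GLD-1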
# * marks the source's active call; other numbers are inactive results; ? = inconclusive; · = not tested or not shown. Sampled rows, rich in hits. Any-hit rate of the full collection: about 1.5%.
SMILES,LANA-H2B inh,E coli Lon inh,GLD-1 RNA inh,LANA DNA inh,Keap1 Nrf2 FP,EBV gp42 inh,GLD-1 TGE cf
CCN1C(=O)N/C(=C/c2ccc(C)o2)C1=O,-1,5,43*,2,-4,-10,-10
COc1ccc(CN2CC[C@H]3C=CCc4cccc(c43)C2)cc1,7,-3,60*,1,0,·,1
C(=Nc1cccc2c(N=Cc3ccco3)cccc12)c1ccco1,7,7,43*,6,?,33,3
COc1ccc(NS(=O)(=O)c2cccs2)cn1,3,8,3,0,1,-5,·
Cc1ccnc(NS(=O)(=O)c2ccc3ccccc3c2)n1,-3,-1,-6,1,-6,·,·
Cc1cc2ccccc2n1CCNC(=O)c1ccc(Br)o1,3,9,36*,5,-2,22,11
CCCNC(=O)C1(C)CCCN(Cc2csc(-c3ccccc3)n2)C1 (stereo unspecified),·,3,·,·,·,·,·
CN1C2C=C3C(C#N)=C(N)C(C#N)(C#N)[C@@H](c4cccs4)C3C1CC2 (stereo partly specified),-7,9,33*,4,-5,-2,4
Cc1noc(C)c1S(=O)(=O)N(CC(=O)NCCc1ccccc1)c1ccc(C(C)C)cc1,-1,-2,48*,0,8,·,1
COc1cccc(Nc2ccccc2C(=O)O)c1,2,6,5,0,0,-8,·
Cc1[nH]c(=O)[nH]c(=O)c1/C=N/NC(=O)[C@@H](N)CC(C)C,2,2,5,1,-4,-7,·
CN1CCN(CC(C)(C)NS(=O)(=O)c2ccc(Cl)cc2)CC1,11,-4,7,1,-3,-15,·
CSc1ccc(C(O)c2ncc(-c3ccc(F)cc3)[nH]2)cc1 (stereo unspecified),·,4,·,·,·,·,·
Cc1cc(NS(=O)(=O)c2ccc(NC(=O)Cc3cccs3)cc2)no1,-2,10,-1,0,-1,-13,·
Cc1cc2ccccc2n1CCNC(=O)COc1ccccc1,-2,2,72*,0,-2,7,11
COc1ccc(NC(C)=O)cc1NC(=O)CSc1nnc(-c2ccncc2)n1C,-1,8,6,-1,-6,-3,·
Cc1cccc(N2C(=O)C(O)=C(C(=O)c3cccs3)C2c2ccc(C(C)C)cc2)n1 (stereo unspecified),-3,4,3,2,2,3,·
CCCCn1nnnc1C1(C)CCC(=O)N1CCCn1ccnc1 (stereo unspecified),·,7,·,·,·,·,·
CC(C)c1ccc(N2C(=O)/C(=C/N(C)C)SC2=S)cc1,1,-18,74*,-2,0,-2,-6
COc1cc(NC(=O)c2cccs2)cc(OC)c1,2,7,52*,0,-2,-18,-2
COc1cc(/C=N\Nc2cc(=O)n(C)c(=O)n2C)ccc1O,-4,1,39*,1,-4,13,-3
CCCCC[C@H](C)N1C[C@@H](COCc2ccccc2)Oc2cc(N3CC[C@H](O)C3)ccc2S1(=O)=O,·,1,·,·,·,·,·
CCOC(=O)C1=C(O)c2ccccc2C(=O)/C1=C\c1ccc(CC)cc1,2,-5,38*,-5,-8,-10,-3
CC1Cc2ccccc2N1C(=O)CSc1ccccn1 (stereo unspecified),·,-10,·,·,·,·,·
Cc1nn2cc(-c3ccc(-c4ccccc4)cc3)nc2s1,2,-2,-1,-3,2,-2,·
CCC(C)(C)NC(=O)C(c1ccc(C)cc1)N(CC1CCCO1)C(=O)CCC(=O)Nc1ccccn1 (stereo unspecified),10,3,8,0,0,·,·
CCOC(=O)Cc1cc(=O)n(-c2nc3ccccc3s2)[nH]1,5,0,-2,4,0,-15,·
CC1(C)CC(=O)C2=C(C1)Nc1cc(Cl)ccc1S2,-5,14,35*,2,-2,16,5
Cc1ccc2c(Cl)cc(Cl)c(OCC(=O)NC(=O)NCc3ccco3)c2n1,-2,-1,0,2,-9,-24,·
